# Results as given in the supplement of paper PMC8728848.
# The sample as a whole holds a higher share of the strongest signals than the screen did.
# Experiments:
# Experiment in all cases: glycan array binding signal (z-score within array); higher = stronger binding
# Details in all cases: glycan notation: IUPAC condensed, linker removed
# Fuc(a1-2)Gal(b1-3)GalNAc = target: Fuc(a1-2)Gal(b1-3)GalNAc
# In short: (§1)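 Glycan array data came from 3228 arrays in the Consortium for Functional Glycomics database, and only arrays with an available protein sequence were kept. Glycan names were put into IUPAC-condensed notation, and columns mapping to the same glycan were averaged. The binding signal is a within-array Z-score, averaged across arrays of one protein sequence run at different concentrations or buffers and across linkers. A negative Z-score can be read as non-binding.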
# [1] = target: Fuc(a1-2)Gal(b1-3)GalNAc(b1-4)[Neu5Ac(a2-3)]Gal(b1-4)Glc
# In short: as §1
# [2] = target: Fuc(a1-2)Gal(b1-3)GlcNAc(b1-3)[Neu5Ac(a2-6)Gal(b1-4)GlcNAc(b1-6)]Gal(b1-4)Glc
# In short: as §1
# [3] = target: Fuc(a1-2)Gal(b1-4)GlcNAc(b1-3)Gal(b1-4)GlcNAc(b1-3)Gal(b1-4)GlcNAc
# In short: as §1
# [4] = target: Fuc(a1-2)Gal(b1-4)GlcNAc(b1-3)[Fuc(a1-2)Gal(b1-4)GlcNAc(b1-6)]GalNAc
# In short: as §1
# [5] = target: Fuc(a1-2)Gal(b1-4)[Fuc(a1-3)]GlcNAc(b1-3)GalNAc
# In short: as §1
# [6] = target: Fuc(a1-2)Gal6S(b1-4)GlcNAc
# In short: as §1
# Fuc(a1-2)[Gal(a1-3)]Gal = target: Fuc(a1-2)[Gal(a1-3)]Gal
# In short: as §1
# [7] = target: Fuc(a1-2)[Gal(a1-3)]Gal(b1-4)GlcNAc(b1-2)Man(a1-3)[Fuc(a1-2)[Gal(a1-3)]Gal(b1-4)GlcNAc(b1-2)Man(a1-6)]Man(b1-4)GlcNAc(b1-4)[Fuc(a1-6)]GlcNAc
# In short: as §1
# [8] = target: Fuc(a1-2)[Gal(a1-3)]Gal(b1-4)GlcNAc(b1-3)[Fuc(a1-2)[Gal(a1-3)]Gal(b1-4)GlcNAc(b1-6)]GalNAc
# In short: as §1
# [9] = target: Fuc(a1-2)[GalNAc(a1-4)]Gal(b1-4)GlcNAc
# In short: as §1
# [10] = target: Fuc(a1-3)[Gal(b1-4)]GlcNAc(b1-3)GalNAc
# In short: as §1
# [11] = target: Gal(a1-3)Gal(b1-4)[Fuc(a1-3)]GlcNAc
# In short: as §1
# Gal(b1-3)Gal = target: Gal(b1-3)Gal
# In short: as §1
# Gal(b1-3)Gal(b1-4)GlcNAc = target: Gal(b1-3)Gal(b1-4)GlcNAc
# In short: as §1
# [12] = target: Gal(b1-3)GalNAc(a1-3)[Fuc(a1-2)]Gal(b1-4)Glc
# In short: as §1
# [13] = target: Gal(b1-3)GalNAc(a1-3)[Fuc(a1-2)]Gal(b1-4)GlcNAc
# In short: as §1
# Gal(b1-3)GalNAc(b1-3)Gal = target: Gal(b1-3)GalNAc(b1-3)Gal
# In short: as §1
# [14] = target: Gal(b1-3)GalNAc(b1-3)Gal(a1-4)Gal(b1-4)Glc
# In short: as §1
# [15] = target: Gal(b1-3)GalNAc(b1-4)Gal(b1-4)Glc
# In short: as §1
# [16] = target: Gal(b1-3)GalNAc(b1-4)[Neu5Ac(a2-3)]Gal(b1-4)Glc
# In short: as §1
# Gal(b1-3)GlcNAc = target: Gal(b1-3)GlcNAc
# In short: as §1
# [17] = target: Gal(b1-3)GlcNAc(b1-3)Gal(b1-3)GlcNAc
# In short: as §1
# [18] = target: Gal(b1-3)[GlcNAc(b1-6)]GalNAc
# In short: as §1
# [19] = target: Gal(b1-3)[Neu5Ac(a2-6)]GalNAc
# In short: as §1
# Gal(b1-4)Glc = target: Gal(b1-4)Glc
# In short: as §1
# [20] = target: Gal(b1-4)GlcNAc(b1-3)Gal(b1-3)GlcNAc
# In short: as §1
# [21] = target: Gal(b1-4)GlcNAc(b1-3)Gal(b1-4)GlcNAc(b1-3)Gal(b1-4)GlcNAc(b1-3)Gal(b1-4)GlcNAc(b1-3)Gal(b1-4)GlcNAc(b1-2)[Gal(b1-4)GlcNAc(b1-3)Gal(b1-4)GlcNAc(b1-3)Gal(b1-4)GlcNAc(b1-3)Gal(b1-4)GlcNAc(b1-3)Gal(b1-4)GlcNAc(b1-6)]Man(a1-6)[Gal(b1-4)GlcNAc(b1-3)Gal(b1-4)GlcNAc(b1-3)Gal(b1-4)GlcNAc(b1-3)Gal(b1-4)GlcNAc(b1-3)Gal(b1-4)GlcNAc(b1-2)Man(a1-3)]Man(b1-4)GlcNAc(b1-4)[Fuc(a1-6)]GlcNAc
# In short: as §1
# [22] = target: Gal(b1-4)GlcNAc(b1-3)[Gal(b1-4)GlcNAc(b1-6)]GalNAc
# In short: as §1
# [23] = target: Gal(b1-4)GlcNAc(b1-6)Gal(b1-4)GlcNAc
# In short: as §1
# [24] = target: Gal(b1-4)GlcNAc(b1-6)[Gal(b1-3)]GlcNAc
# In short: as §1
# Gal6P(b1-4)GlcNAc = target: Gal6P(b1-4)GlcNAc
# In short: as §1
# GalNAc(b1-3)Gal = target: GalNAc(b1-3)Gal
# In short: as §1
# [25] = target: GalNAc(b1-3)Gal(a1-4)Gal(b1-4)GlcNAc
# In short: as §1
# GalNAc(b1-4)Gal(b1-4)Glc = target: GalNAc(b1-4)Gal(b1-4)Glc
# In short: as §1
# [26] = target: GlcNAc(a1-4)Gal(b1-4)GlcNAc(b1-3)Gal(b1-4)Glc
# In short: as §1
# [27] = target: GlcNAc(a1-4)Gal(b1-4)GlcNAc(b1-3)Gal(b1-4)GlcNAc(b1-3)Gal(b1-4)GlcNAc
# In short: as §1
# [28] = target: GlcNAc(b1-2)Gal(b1-3)GalNAc
# In short: as §1
# [29] = target: GlcNAc(b1-2)Man(a1-3)[GlcNAc(b1-2)Man(a1-6)]Man(b1-4)GlcNAc(b1-4)[Fuc(a1-6)]GlcNAc
# In short: as §1
# GlcNAc(b1-3)Fuc = target: GlcNAc(b1-3)Fuc
# In short: as §1
# [30] = target: GlcNAc(b1-3)Gal(b1-4)GlcNAc(b1-3)[GlcNAc(b1-3)Gal(b1-4)GlcNAc(b1-3)]GalNAc
# In short: as §1
# GlcNAc(b1-3)Man = target: GlcNAc(b1-3)Man
# In short: as §1
# GlcNAc(b1-4)GlcNAc = target: GlcNAc(b1-4)GlcNAc
# In short: as §1
# [31] = target: Neu5Ac(a2-3)Gal(b1-3)GalNAc(b1-4)[Neu5Ac(a2-8)Neu5Ac(a2-3)]Gal(b1-4)Glc
# In short: as §1
# [32] = target: Neu5Ac(a2-3)Gal(b1-3)GlcNAc(b1-3)Gal(b1-3)GlcNAc
# In short: as §1
# [33] = target: Neu5Ac(a2-3)Gal(b1-3)GlcNAc(b1-3)GalNAc
# In short: as §1
# [34] = target: Neu5Ac(a2-3)Gal(b1-3)[Fuc(a1-4)]GlcNAc(b1-3)Gal(b1-3)[Fuc(a1-4)]GlcNAc
# In short: as §1
# [35] = target: Neu5Ac(a2-3)Gal(b1-3)]Neu5Ac(a2-3)Gal(b1-4)]GlcNAc
# In short: as §1
# Neu5Ac(a2-3)Gal(b1-4)Glc = target: Neu5Ac(a2-3)Gal(b1-4)Glc
# In short: as §1
# [36] = target: Neu5Ac(a2-3)Gal(b1-4)[Fuc(a1-3)]GlcNAc(b1-3)Gal(b1-4)GlcNAc
# In short: as §1
# Neu5Ac(a2-6)Gal = target: Neu5Ac(a2-6)Gal
# In short: as §1
# [37] = target: Neu5Ac(a2-6)Gal(b1-4)GlcNAc(b1-2)[Neu5Ac(a2-6)Gal(b1-4)GlcNAc(b1-4)]Man(a1-3)[GlcNAc(b1-4)][Neu5Ac(a2-6)Gal(b1-4)GlcNAc(b1-2)[Neu5Ac(a2-6)Gal(b1-4)GlcNAc(b1-6)]Man(a1-6)]Man(b1-4)GlcNAc(b1-4)GlcNAc
# In short: as §1
# [38] = target: Neu5Ac(a2-6)Gal(b1-4)GlcNAc(b1-3)Gal(b1-4)GlcNAc
# In short: as §1
# [39] = target: Neu5Ac(a2-6)Gal(b1-4)GlcNAc(b1-6)[Gal(b1-3)]GalNAc
# In short: as §1
# [40] = target: Neu5Ac(a2-6)Gal(b1-4)GlcNAc6S
# In short: as §1
# [41] = target: Neu5Ac(a2-8)Neu5Ac(a2-8)Neu5Ac(a2-3)[Gal(b1-3)GalNAc(b1-4)]Gal(b1-4)Glc
# In short: as §1
# [42] = target: Neu5Ac(a2-8)Neu5Gc(a2-3)Gal(b1-4)GlcNAc
# In short: as §1
binder,measurement,setting,value
"Epa7 (Candida glabrata), Q6DTM6_CANGB (protein) MGSSHHHHHHSSGLVPRGSHMKDDYSSFLSNNNLGWTDPTEFPLGCSPNVTTPKNGLSMELYSYDLRKNGSYPCWDAAYLDPNYPRTGYKSHRLLAKVDGVTGNINFYYHATKGCTPEIDHLPASYNYPKPLTMTNFTMLLYGYFKPKVTGYHTFTISADDLLFVNFGAGNAFDCCKRESSADDFGNYQAYAVWGSQTAKDDLTVHLDAGLYYPIRIFFNNREYDAELSLTLKTESDSNPVIDFSDYFYSFDDTKDGCPGLVSYDTS",glycan array binding signal (z-score),Fuc(a1-2)Gal(b1-3)GalNAc,-0.169
same,glycan array binding signal (z-score),[1],-0.072
same,glycan array binding signal (z-score),[2],-0.206
same,glycan array binding signal (z-score),[3],-0.253
same,glycan array binding signal (z-score),[4],-0.209
same,glycan array binding signal (z-score),[5],-0.027
same,glycan array binding signal (z-score),[6],-0.285
same,glycan array binding signal (z-score),Fuc(a1-2)[Gal(a1-3)]Gal,-0.213
same,glycan array binding signal (z-score),[7],-0.241
same,glycan array binding signal (z-score),[8],-0.208
same,glycan array binding signal (z-score),[9],-0.256
same,glycan array binding signal (z-score),[10],-0.19
same,glycan array binding signal (z-score),[11],-0.201
same,glycan array binding signal (z-score),Gal(b1-3)Gal,2.85
same,glycan array binding signal (z-score),Gal(b1-3)Gal(b1-4)GlcNAc,5.79
same,glycan array binding signal (z-score),[12],5.79
same,glycan array binding signal (z-score),[13],5.59
same,glycan array binding signal (z-score),Gal(b1-3)GalNAc(b1-3)Gal,11
same,glycan array binding signal (z-score),[14],4.75
same,glycan array binding signal (z-score),[15],7.99
same,glycan array binding signal (z-score),[16],4.82
same,glycan array binding signal (z-score),Gal(b1-3)GlcNAc,-0.104
same,glycan array binding signal (z-score),[17],-0.207
same,glycan array binding signal (z-score),[18],1.21
same,glycan array binding signal (z-score),[19],4.18
same,glycan array binding signal (z-score),Gal(b1-4)Glc,-0.199
same,glycan array binding signal (z-score),[20],-0.246
same,glycan array binding signal (z-score),[21],0.068
same,glycan array binding signal (z-score),[22],5.02
same,glycan array binding signal (z-score),[23],0.23
same,glycan array binding signal (z-score),[24],5.53
same,glycan array binding signal (z-score),Gal6P(b1-4)GlcNAc,-0.241
same,glycan array binding signal (z-score),GalNAc(b1-3)Gal,-0.245
same,glycan array binding signal (z-score),[25],-0.251
same,glycan array binding signal (z-score),GalNAc(b1-4)Gal(b1-4)Glc,-0.213
same,glycan array binding signal (z-score),[26],-0.234
same,glycan array binding signal (z-score),[27],-0.237
same,glycan array binding signal (z-score),[28],-0.197
same,glycan array binding signal (z-score),[29],-0.232
same,glycan array binding signal (z-score),GlcNAc(b1-3)Fuc,-0.233
same,glycan array binding signal (z-score),[30],-0.225
same,glycan array binding signal (z-score),GlcNAc(b1-3)Man,-0.232
same,glycan array binding signal (z-score),GlcNAc(b1-4)GlcNAc,-0.23
same,glycan array binding signal (z-score),[31],-0.06
same,glycan array binding signal (z-score),[32],-0.256
same,glycan array binding signal (z-score),[33],-0.21
same,glycan array binding signal (z-score),[34],-0.196
same,glycan array binding signal (z-score),[35],-0.228
same,glycan array binding signal (z-score),Neu5Ac(a2-3)Gal(b1-4)Glc,-0.257
same,glycan array binding signal (z-score),[36],-0.189
same,glycan array binding signal (z-score),Neu5Ac(a2-6)Gal,-0.228
same,glycan array binding signal (z-score),[37],-0.234
same,glycan array binding signal (z-score),[38],-0.258
same,glycan array binding signal (z-score),[39],1.19
same,glycan array binding signal (z-score),[40],-0.257
same,glycan array binding signal (z-score),[41],0.014
same,glycan array binding signal (z-score),[42],-0.241
